Data from publication PMC4336329 (PLoS ONE, 2015).
Out of some 310,000 compounds screened, about 14,000 (4.5%) showed an effect of 50% or more. The effect is printed as a negative number. What follows is part of a selection rich in strong results, with near analogues and random picks from the rest.

target: human ether-à-go-go-related gene (hERG) potassium channel (human, UniProt Q12809); test: primary screen, population patch clamp on CHO cells stably expressing hERG; higher = less effect of the substance
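Further: peak tail current of the secondary pulse compared with the same well before compound.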

Chain of human ether-à-go-go-related gene (hERG) potassium channel (Q12809 whole entry, looked up): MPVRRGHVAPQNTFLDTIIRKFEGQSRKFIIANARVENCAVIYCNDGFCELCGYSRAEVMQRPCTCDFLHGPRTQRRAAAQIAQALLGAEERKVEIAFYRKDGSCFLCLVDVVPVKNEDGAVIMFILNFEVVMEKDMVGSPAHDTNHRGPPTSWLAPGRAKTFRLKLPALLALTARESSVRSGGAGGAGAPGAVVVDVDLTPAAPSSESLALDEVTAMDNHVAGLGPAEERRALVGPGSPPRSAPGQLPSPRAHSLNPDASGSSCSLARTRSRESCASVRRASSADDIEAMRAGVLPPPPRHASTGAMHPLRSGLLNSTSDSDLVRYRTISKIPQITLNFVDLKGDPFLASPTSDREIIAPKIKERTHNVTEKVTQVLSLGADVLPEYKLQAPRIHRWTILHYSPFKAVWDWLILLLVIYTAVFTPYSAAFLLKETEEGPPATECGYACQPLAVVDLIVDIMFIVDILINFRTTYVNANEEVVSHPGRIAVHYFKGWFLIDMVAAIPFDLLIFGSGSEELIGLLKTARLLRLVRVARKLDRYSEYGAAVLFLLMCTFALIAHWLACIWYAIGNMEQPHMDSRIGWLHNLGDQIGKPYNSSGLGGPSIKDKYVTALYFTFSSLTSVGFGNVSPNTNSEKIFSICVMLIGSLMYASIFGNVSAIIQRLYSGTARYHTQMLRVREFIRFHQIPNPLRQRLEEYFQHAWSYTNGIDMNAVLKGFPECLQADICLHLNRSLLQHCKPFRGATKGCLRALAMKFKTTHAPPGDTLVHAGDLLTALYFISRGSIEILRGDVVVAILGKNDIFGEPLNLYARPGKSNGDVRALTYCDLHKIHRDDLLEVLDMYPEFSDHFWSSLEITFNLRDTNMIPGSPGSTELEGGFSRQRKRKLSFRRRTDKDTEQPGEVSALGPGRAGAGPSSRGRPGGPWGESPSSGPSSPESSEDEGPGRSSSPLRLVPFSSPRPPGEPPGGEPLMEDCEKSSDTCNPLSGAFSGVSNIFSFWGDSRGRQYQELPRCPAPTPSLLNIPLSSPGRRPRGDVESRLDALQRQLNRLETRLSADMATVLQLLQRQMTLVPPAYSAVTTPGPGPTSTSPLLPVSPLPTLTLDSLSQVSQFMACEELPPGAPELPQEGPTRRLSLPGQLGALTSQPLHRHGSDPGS

Structure (SMILES)	hERG current change (%, negative = inhibition) at 10uM [%]
O=C(CCC1CCCCC1)NCCN1C2=NC[C@@H](Cc3ccccc3)N2C[C@H]1Cc1ccc(O)cc1	-69.3
N#Cc1ncccc1CCc1cccc(Cl)c1	-11.1
Cc1sc2ncnc(NC3CCN(Cc4ccccc4)CC3)c2c1C	-79.6
COc1cc(CC(NC(C)=O)C(=O)NC2CCN(c3c(Cc4ccccc4)c(C)nc4ncnn34)CC2)cc(OC)c1 (stereo not shown)	12
O=C(CSc1ccccc1Cl)N1CCC(c2nc3ccccc3s2)CC1	-7.4
COc1cc(CNC2CCCC2)cc(Cl)c1OCc1ccccc1Cl.Cl	-30
CCOC(=O)Cn1c(Br)nc2c1c(=O)[nH]c(=O)n2C	-58
CCOC(=O)C(NC(=O)C1CCCN1C(=O)OCc1ccccc1)C(=O)OCC (stereo not shown)	-0.938
COc1ccc(NC(C)=O)cc1CNC(=O)CN1CCOCC1	19.1
COc1ccc2cc(Br)ccc2c1CC(=O)NC(C)(C)C	17.3
Cc1ccc2c(c1)C1CN(C)CCC1N2S(=O)(=O)c1ccc(C#N)cc1 (stereo not shown)	-72.8
O=C1[C@@H]2Cc3c([nH]c4ccccc34)C(c3ccc([N+](=O)[O-])cc3)N2C(=O)CN1C1CC1 (stereo partly shown)	-25.2
O=C(c1cccc(S(=O)(=O)N2CCc3ccccc32)c1)N1CCc2ccccc2C1	-13
NC(=O)c1ccc[n+]([C@H]2O[C@@H](COP(=O)([O-])OP(=O)(O)OC[C@H]3O[C@@H](n4cnc5c(N)ncnc54)[C@H](O)[C@@H]3O)[C@H](O)[C@@H]2O)c1	12.1
CC(=O)N1N=C(c2ccc(NS(C)(=O)=O)cc2)CC1c1ccc2nccnc2c1 (stereo not shown)	-63.2
CN1CCN(Cc2nc3c(c(=O)n(C)c(=O)n3C)n2CCCc2ccccc2)CC1	-13.4
COCCCn1c(SCC(=O)O)nc2cc(OC)c(OC)cc2c1=N	9.07
O=C(Nc1nnc(C2=COCCO2)o1)c1ccc(S(=O)(=O)N2CCCC2)cc1	17.2
Cc1cccc(NC(=O)CN(C)S(=O)(=O)c2ccc(-c3ccc(=O)[nH]n3)s2)c1C	-19.9
O=C(Cn1nc(Cc2cccnc2)c2ccccc2c1=O)NCC1COc2ccccc2O1 (stereo not shown)	-57.4

Structure (SMILES)	hERG current change (%, negative = inhibition) at 10uM [%]
O=C(NCCCN1CCOCC1)c1cc(-c2ccc(F)cc2)nc2ccccc12	-27.5
O=C(Nc1ccc(-c2csc(Nc3cccc(C(F)(F)F)c3)n2)cc1)c1cccc(C(F)(F)F)c1	9.98
COc1ccc(N(C)S(=O)(=O)c2cccc(C(=O)NCC(c3ccco3)N3CCCC3)c2)cc1 (stereo not shown)	-33.9
CCOC(=O)c1cnc2ccc(Br)cc2c1NCCCN1CCOCC1	-39
COc1ccc(CNC(=O)CN(C(=O)c2csnn2)c2cccc3c2CCCC3)cc1	-14.9
O=C(c1cccs1)c1ccc(-c2cccs2)s1	1.57
O=C1c2ccccc2C(=O)N1CCCCN(C(=O)c1ccco1)c1ccc(Cl)cc1	-55.7
CCOc1ccc2nc(NS(=O)(=O)Cc3ccccc3)sc2c1	9.15
CC1=C(C(=O)OCc2ccccc2)C(c2ccc(C)o2)C2=C(CCCC2=O)N1 (stereo not shown)	-23.7
Cc1ccc(-c2nnc(N3CCN(C(=O)CN4CCOCC4)CC3)c3ccccc23)cc1	-31.5
CSCC[C@H](NC(=O)c1cccs1)C(=O)N1CCC2(CC1)NCCc1[nH]cnc12	10.2
COc1ccccc1NC(=O)N(Cc1ccco1)Cc1cc2ccc(C)c(C)c2[nH]c1=O	8.85
CCN1CCC(N2CCN(c3ccc(Cl)cc3)CC2)CC1	-18.8
COc1ccc(S(=O)(=O)NCc2ccccn2)cc1NC(=O)c1ccc(C)cc1	-16.5
Cc1cc(C)n(-c2cc(C(C)(C)C)nc3c(-c4ccccc4)cnn23)n1	14.6
COc1cc([N+](=O)[O-])ccc1NC(=O)CN1CCN(C(=O)c2ccco2)CC1	-78.4
CCOC(=O)c1ccc(NC(=S)N(CCCN2CCN(CC)CC2)Cc2ccco2)cc1	-76.5
CCC(=O)N1CCN(c2nc(-c3ccc(Cl)cc3)cs2)CC1	-25
COCCN1CC(C(=O)NCc2ncccc2C)CCC1=O (stereo not shown)	22.6
CC1(OC(=O)CCc2ccccc2)C(=O)C=C2C=C3CCCN3C=C2C1=O (stereo not shown)	-1.36
